Assay [1] concerns Plasmodium falciparum Sir2 (PF13_0152, Sir2A). In words: Plasmodium falciparum Sir2A binding compounds – biochemical, small-molecule microarray, 635 nm fluorescence, primary screen (AID 1098).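 Further: score merges spot fluorescence intensity with its signal-to-noise ratio.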 As to conditions: fluorescence 635 nm, higher = more signal.
The nature of assay [2]: probe aDKK1 binding to arrayed compounds – biochemical, biotinylated probe, 635/667 nm fluorescence, primary screen (AID 1099).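 Further: score merges 667nm spot fluorescence with signal to noise across triplicate slides.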 The following applies: small-molecule microarray, higher = more signal.
The nature of assay [3]: probe aCHRDL2 binding to arrayed compounds – biochemical, biotinylated probe, 635/667 nm fluorescence, primary screen (AID 1100). The following applies: small-molecule microarray, higher = more signal.
The nature of assay [4]: change in splice reporter luminescence, either direction, cell-based, HEK293, spliceosome inhibition project, primary screen (AID 1101).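 Further: HEK293 cells carrying a splicing-competent luciferase reporter gene; test concentration not given here.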 The following applies: HEK293 splicing luciferase reporter, 24 h, higher = more signal, called active from +8 up or from −8 down. For orientation: A reporter such as luciferase makes a cellular process visible.
Assay [5] concerns the target Fibroblast growth factor 10 (Homo sapiens) (UniProt O15520). In words: compounds binding fibroblast growth factor 10 – biochemical, small-molecule microarray, 635 nm fluorescence, primary screen (AID 1102). The following applies: FGF10 binding, fluorescence 635 nm, higher = more signal.
For assay [6], the system named is glycogen synthase kinase-3 (GSK3A per assay name; protocol says GSK3B). In words: compounds binding glycogen synthase kinase-3 – biochemical, small-molecule microarray, 635 nm fluorescence, GSK3A, primary screen (AID 1103). Further: the record names both GSK3A and GSK3B. As to conditions: fluorescence 635 nm, higher = more signal.
Assay [7] concerns the target Epidermal growth factor receptor (Homo sapiens) (UniProt P00533). The assay is described as follows: compounds binding epidermal growth factor receptor – biochemical, small-molecule microarray, 635 nm fluorescence, primary screen (AID 1104).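 Further: score merges 667 nm emission intensity with spot signal to noise over triplicate slides.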 The following applies: EGFR binding, higher = more signal.
Assay [8] deals with Follistatin-related protein 3 (Homo sapiens) (UniProt O95633). The assay is described as follows: compounds binding follistatin-related protein 3 – biochemical, small-molecule microarray, 635 nm fluorescence, primary screen (AID 1105).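 Further: score merges emission near 667 nm and signal to noise per printed spot across three slides.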 The following applies: FSTL3 binding, higher = more signal.
Assay [9] addresses Dickkopf-related protein 1 (Homo sapiens) (UniProt O94907). In words: small molecules binding DKK1 protein – biochemical, small-molecule microarray, 635 nm fluorescence scan, primary screen (AID 1106).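 Further: score merges emission near 667 nm with signal to noise over three replicate slides.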 As to conditions: higher = more signal.
In assay [10] the test system is Inhibin beta A chain (activin A). The assay is described as follows: small molecules binding activin A – biochemical, small-molecule microarray, 635 nm fluorescence scan, primary screen (AID 1107).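 Further: mouse activin A protein probed at 4.33 µg/mL on printed slides; score merges bound-protein fluorescence near 667 nm with spot signal-to-noise.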 The following applies: INHBA, higher = more signal.
Assay [11] concerns Human papillomavirus type 1a protein E7 (residues 44-93). In words: small molecules binding HPV E7 44-93 – biochemical, small-molecule microarray, residues 44-93, 635 nm fluorescence, primary screen (AID 1108).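 Further: E7 fragment applied at 1 µg/mL in TBST for 1 h at 4 C; score combines spot fluorescence with its signal to noise ratio.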 The following applies: fluorescence 635 nm, higher = more signal.
A short description of assay [12]: hepatitis C replication reporter changes, two-sided – Huh7 cells, luciferase reporter, HCV replication inhibitor project, primary screen (AID 1109).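 Further: huh7 hepatoma cells harbouring a luciferase neomycin HCV replicon reporter; luciferase luminescence as measure of HCV replicon replication; test concentration not given here.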 As to conditions: Huh7 HCV replicon luciferase reporter, 48 h; higher = more signal.
Assay [13] has as its target Left-right determination factor 2 (Homo sapiens) (UniProt O00292). In words: small molecules binding LEFTY2 protein – biochemical, small-molecule microarray, 635 nm fluorescence scan, primary screen (AID 1110). The following applies: higher = more signal.
The target of assay [14] is Calmodulin-1 (Homo sapiens) (UniProt P0DP23). In words: small molecules binding calmodulin-1 with EGTA – biochemical, small-molecule microarray, Cy5-labelled CALM1, profiling panel (AID 1111).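 Further: labelled calmodulin applied in Tris saline Tween buffer holding calcium plus EGTA and DTT.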 As to conditions: Cy5-CALM1 binding fluorescence, higher = more signal.
Assay [15] has the same target. The assay is described as follows: small molecules binding Ca-loaded calmodulin-1 – biochemical, small-molecule microarray, Cy5-labelled CALM1, plus calcium, artefact control for SMM control-protein annotation, profiling panel (AID 1112).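 Further: score merges spot fluorescence with signal to noise from triplicate slides.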 The following applies: Cy5-CALM1 binding fluorescence, higher = more signal.
A short description of assay [16]: probe aWnt5a binding to arrayed compounds – biochemical, biotinylated probe, 635/667 nm fluorescence, primary screen (AID 1113).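 Further: score merges 667 nm fluorescence intensity with signal-to-noise per printed feature.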 The following applies: small-molecule microarray, higher = more signal.
Assay [17] can be described thus: probe aShh binding to arrayed compounds – biochemical, biotinylated probe, 635/667 nm fluorescence, primary screen (AID 1114).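 Further: probe is biotin-labelled aShh protein from a stem cell growth factor screen; measures binding of labelled protein to compounds printed on the slide; score merges feature fluorescence at 667 nm with signal-to-noise.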 The following applies: small-molecule microarray, higher = more signal.
A short description of assay [18]: probe aNog binding to arrayed compounds – biochemical, biotinylated probe, 635/667 nm fluorescence, primary screen (AID 1115).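 Further: probe is biotinylated aNog protein used at 0.15 µg/mL for 1 h at 4 C; z-score combines 667 nm fluorescence of each spot with its signal to noise.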 The following applies: small-molecule microarray, higher = more signal.
Assay [19] has as its target Torsin-1A-interacting protein 1 (Homo sapiens) (UniProt Q5JTV8). The assay is described as follows: compound microarray binding of lysate hLAP1 – cell lysate, small-molecule microarray, COS7 lysate, 635/667 nm fluorescence, primary screen (AID 1116). As to conditions: 635 nm fluorescence, higher = more signal.
The target of assay [20] is Alpha-bungarotoxin (Bungarus multicinctus) (UniProt P60615). In words: compounds binding labelled alpha-BTX control protein – biochemical, small-molecule microarray, Alexa647 label, 635/667 nm fluorescence, artefact control for SMM control protein annotation, profiling panel (AID 1117). As to conditions: alpha-BTX-A647 binding fluorescence, higher = more signal.

Active and inactive are the calls of the source.

Fibroblast growth factor 10 (Homo sapiens), sequence (O15520 whole entry, looked up): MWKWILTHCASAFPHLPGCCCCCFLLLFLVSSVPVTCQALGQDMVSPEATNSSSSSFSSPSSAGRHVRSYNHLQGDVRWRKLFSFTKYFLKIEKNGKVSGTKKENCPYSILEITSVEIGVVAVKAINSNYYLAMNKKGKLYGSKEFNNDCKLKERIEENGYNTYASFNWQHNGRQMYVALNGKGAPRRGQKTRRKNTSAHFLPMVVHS
Epidermal growth factor receptor (Homo sapiens), sequence (P00533 whole entry, looked up): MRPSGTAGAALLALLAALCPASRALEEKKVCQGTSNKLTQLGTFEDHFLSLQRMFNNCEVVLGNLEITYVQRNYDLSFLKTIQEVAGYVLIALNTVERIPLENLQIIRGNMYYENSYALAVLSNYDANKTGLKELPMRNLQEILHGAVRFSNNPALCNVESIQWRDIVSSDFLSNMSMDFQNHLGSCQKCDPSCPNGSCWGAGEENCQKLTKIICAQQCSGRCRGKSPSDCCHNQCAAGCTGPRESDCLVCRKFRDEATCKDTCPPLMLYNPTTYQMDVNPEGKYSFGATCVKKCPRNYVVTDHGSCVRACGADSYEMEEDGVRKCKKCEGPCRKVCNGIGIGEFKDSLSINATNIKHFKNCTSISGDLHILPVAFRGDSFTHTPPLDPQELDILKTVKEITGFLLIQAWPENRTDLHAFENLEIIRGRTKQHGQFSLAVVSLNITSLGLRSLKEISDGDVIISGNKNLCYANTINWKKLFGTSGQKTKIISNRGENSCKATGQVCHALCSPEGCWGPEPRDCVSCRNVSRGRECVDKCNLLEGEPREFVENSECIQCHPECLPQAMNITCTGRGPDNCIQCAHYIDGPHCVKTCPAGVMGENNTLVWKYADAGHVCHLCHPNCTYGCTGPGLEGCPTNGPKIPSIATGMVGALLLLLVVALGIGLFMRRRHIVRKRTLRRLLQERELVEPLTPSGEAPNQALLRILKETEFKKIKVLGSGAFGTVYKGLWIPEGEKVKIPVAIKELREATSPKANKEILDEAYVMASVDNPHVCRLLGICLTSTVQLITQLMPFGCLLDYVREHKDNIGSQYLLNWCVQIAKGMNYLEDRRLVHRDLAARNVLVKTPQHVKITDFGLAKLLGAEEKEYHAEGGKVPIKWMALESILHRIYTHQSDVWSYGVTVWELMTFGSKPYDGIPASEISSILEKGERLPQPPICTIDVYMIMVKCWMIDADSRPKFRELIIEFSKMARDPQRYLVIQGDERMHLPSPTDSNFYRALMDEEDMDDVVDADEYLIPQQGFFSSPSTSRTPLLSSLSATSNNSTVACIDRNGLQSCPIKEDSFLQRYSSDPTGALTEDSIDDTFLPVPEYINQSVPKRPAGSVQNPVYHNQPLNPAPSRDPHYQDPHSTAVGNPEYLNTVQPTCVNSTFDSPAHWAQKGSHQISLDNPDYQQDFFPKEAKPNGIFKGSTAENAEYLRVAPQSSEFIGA
Follistatin-related protein 3 (Homo sapiens), sequence (O95633 whole entry, looked up): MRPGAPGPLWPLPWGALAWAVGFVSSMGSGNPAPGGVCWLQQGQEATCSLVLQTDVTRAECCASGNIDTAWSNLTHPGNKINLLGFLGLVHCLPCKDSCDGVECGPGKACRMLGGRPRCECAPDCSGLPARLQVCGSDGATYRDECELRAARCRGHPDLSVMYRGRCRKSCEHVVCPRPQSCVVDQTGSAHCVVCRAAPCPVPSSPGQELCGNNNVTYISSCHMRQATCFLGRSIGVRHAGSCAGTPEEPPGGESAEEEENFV
Dickkopf-related protein 1 (Homo sapiens), sequence (O94907 whole entry, looked up): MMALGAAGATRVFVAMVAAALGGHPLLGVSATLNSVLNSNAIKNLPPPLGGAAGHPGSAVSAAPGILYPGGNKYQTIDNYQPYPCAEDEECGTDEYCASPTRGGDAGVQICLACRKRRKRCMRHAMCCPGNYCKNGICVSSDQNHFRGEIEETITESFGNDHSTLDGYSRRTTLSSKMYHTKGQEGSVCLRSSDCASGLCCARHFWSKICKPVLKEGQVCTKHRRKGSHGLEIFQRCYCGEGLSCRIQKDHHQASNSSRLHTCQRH
Alpha-bungarotoxin (Bungarus multicinctus), sequence (P60615 whole entry, looked up): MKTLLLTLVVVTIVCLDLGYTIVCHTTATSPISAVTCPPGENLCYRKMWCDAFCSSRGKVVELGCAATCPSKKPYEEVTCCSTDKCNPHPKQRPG
Torsin-1A-interacting protein 1 (Homo sapiens), sequence (Q5JTV8 whole entry, looked up): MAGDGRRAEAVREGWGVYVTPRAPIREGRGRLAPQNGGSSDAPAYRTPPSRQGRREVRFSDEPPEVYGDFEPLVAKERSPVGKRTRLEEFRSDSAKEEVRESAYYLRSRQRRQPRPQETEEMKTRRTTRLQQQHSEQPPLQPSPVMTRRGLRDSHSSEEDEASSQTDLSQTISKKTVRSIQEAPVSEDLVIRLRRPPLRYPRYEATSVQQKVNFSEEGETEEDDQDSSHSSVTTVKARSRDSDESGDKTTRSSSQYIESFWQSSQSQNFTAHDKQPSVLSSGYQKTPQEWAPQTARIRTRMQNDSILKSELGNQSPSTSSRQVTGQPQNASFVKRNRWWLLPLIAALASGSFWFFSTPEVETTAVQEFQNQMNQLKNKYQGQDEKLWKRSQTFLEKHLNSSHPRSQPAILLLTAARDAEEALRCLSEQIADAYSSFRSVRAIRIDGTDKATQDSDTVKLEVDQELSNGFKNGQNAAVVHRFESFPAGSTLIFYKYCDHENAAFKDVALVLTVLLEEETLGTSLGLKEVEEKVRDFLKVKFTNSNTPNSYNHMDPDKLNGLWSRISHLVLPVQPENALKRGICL
Left-right determination factor 2 (Homo sapiens), sequence (O00292 whole entry, looked up): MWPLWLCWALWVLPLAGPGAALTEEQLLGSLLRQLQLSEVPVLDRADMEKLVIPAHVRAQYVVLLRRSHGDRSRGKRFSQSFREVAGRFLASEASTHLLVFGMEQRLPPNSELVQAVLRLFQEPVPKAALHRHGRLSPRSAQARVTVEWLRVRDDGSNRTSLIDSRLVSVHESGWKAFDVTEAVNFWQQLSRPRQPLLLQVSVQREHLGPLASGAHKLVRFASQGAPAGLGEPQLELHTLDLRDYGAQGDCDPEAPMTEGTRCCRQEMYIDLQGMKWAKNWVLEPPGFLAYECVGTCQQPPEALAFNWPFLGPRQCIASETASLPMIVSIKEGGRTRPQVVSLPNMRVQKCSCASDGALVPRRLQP

Regarding `CC(C)c1ccc(NN2C(C(O)c3ccco3)C=CC3C(=O)N(c4ccccc4)C(=O)C32)cc1` (stereo not given), the composite z-score was 1.02 in [1]; 0.978 in [2]; 1.09 in assay [3]; 0.783 in assay [5]; 1.3 in assay [6]; 0.0401 in assay [7]. Moreover, the composite z-score in assay [8] is 1.22; in [9], 0.191; in assay [10], 1.14; in [11] it was 0.729; in assay [13], 0.183; in [14], 2.07. Moreover, the composite z-score in assay [15] is 0.941; in assay [16] it was 0.0629; in assay [17] it was 0.279; in assay [18], 1.47; in assay [19], 0.93; in assay [20], 2.69. In addition, the z-score was 0.165 (inactive) in [4] and 3.21 in [12].

For `COC(=O)[C@@]1(Cc2ccc(OC)cc2)[C@H]2c3cc(C(=O)N(C)C)n(Cc4ccccc4)c3C[C@H]2CN1C(=O)c1ccccc1`, the composite z-score was 0.656 in [1]; 0.268 in assay [2]; -0.332 in assay [3]; 0.0697 in assay [5]; 0.0849 in assay [6]; -0.342 in [7]. In addition, the composite z-score was -0.0447 in assay [8]; -0.128 in assay [9]; 0.825 in assay [10]; 1.34 in assay [11]; -0.367 in [13]; 1.63 in assay [14]. The composite z-score in assay [15] was 1.03; in assay [16], -0.0681; in assay [17], -0.12; in assay [18], -0.759; in assay [19], -0.681; in assay [20], 0.187. The figures for the z-score in assay [4] and in assay [12] were -2.28 (inactive) and -1.66, respectively.

With `COc1ccc(NN2C(C(O)c3ccccn3)C=CC3C(=O)N(C4CCCCC4)C(=O)C32)cc1` (stereo not given), the composite z-score in [1] is 1.31; in assay [2], 0.2; in [3] it was 0.862; in assay [5], 0.962; in [6], 1.25; in assay [7], 0.224. For the same molecule, the composite z-score was 1.16 in assay [8]; -0.39 in assay [9]; 0.627 in assay [10]; 1.41 in assay [11]; -0.188 in assay [13]; 1.58 in [14]. Further, the composite z-score in assay [15] was found to be 0.37; in assay [16], 0.0391; in assay [17], 0.0875; in assay [18], 1.17; in assay [19] it was 0.766; in assay [20] it was 0.887. Besides, the z-score in assay [4] is -1.44 (inactive); in assay [12], -0.602.

Consider `CN1C2C=C(CCCO)C(C3C(=O)N(C(N)=O)C(=O)C32)C1c1cccs1` (stereo not given), for which the composite z-score was -0.254 in assay [1]; 1.3 in assay [2]; 0.492 in [3]; 1.12 in assay [5]; 0.386 in [6]; -0.259 in assay [7]. For the same molecule, the composite z-score in [8] is -0.173; in assay [9], 1.45; in [10], 0.418; in assay [11], 0.261; in assay [13] it was 0.362; in assay [14], -0.555. In addition, the composite z-score is -0.328 in assay [15]; 0.535 in assay [16]; -0.138 in assay [17]; -0.0987 in assay [18]; 0.377 in [19]; 0.378 in assay [20]. For the same molecule, the z-score is 0.359 (inactive) in assay [4] and -0.364 in [12].

Consider `CC(C)NC(=O)[C@@]1(C)c2ccccc2C(=O)N(C(C)C)[C@H]1c1ccc(CO)cc1`, for which the composite z-score was 1.58 in assay [1]; -0.123 in assay [2]; 0.925 in assay [3]; -1.09 in assay [5]; -0.643 in assay [6]; -1.68 in [7]. For the same molecule, the composite z-score in assay [8] was -0.673; in [9] it was -1.81; in assay [10], -1.53; in assay [11], -0.609; in assay [13], -3.05; in assay [14], -0.614. For the same molecule, the composite z-score in assay [15] is -0.0732; in [16], -0.296; in assay [17], -0.154; in [18], -0.435; in assay [19], -1.97; in assay [20], -0.43. Moreover, the z-score is 0.0862 (inactive) in assay [4] and -0.593 in [12].

Turning to `CCOC(=O)[C@H]1C/C=C/C[C@H](C(=O)OCC)C(=O)O[C@H]2[C@@H](OC)O[C@H](CO)[C@@H](OC(=O)CCc3ccccc3)[C@@H]2OC1=O`, the composite z-score in [1] was 0.254; in [2], -0.41; in [3], 0.128; in [5], -0.785; in assay [6] it was -1.46; in assay [7], -0.741. The composite z-score in assay [8] was -1.53; in assay [9] it was -0.315; in [10], 0.334; in [11], -0.431; in assay [13], -1.59; in assay [14], -0.381. Also, the composite z-score is 0.367 in [15]; -0.184 in assay [16]; -0.0937 in [17]; 1.47 in assay [18]; 0.162 in assay [19]; -0.187 in [20]. The results for the z-score in [4] and in assay [12] were -0.389 (inactive) and -1.85, respectively.

For the molecule `CC(C)(C)OC(=O)CC[C@]1(C(=O)NCCN2CCOCC2)N=C(c2ccc(OCCCO)cc2)O[C@H]1c1ccccc1N=[N+]=[N-]`, the composite z-score amounted to 1.63 in assay [1]; 0.99 in assay [2]; 1.12 in assay [3]; 0.177 in assay [5]; 1.17 in assay [6]; 0.303 in [7]. Also, the composite z-score in [8] is 0.361; in [9], -0.235; in [10], 1.24; in [11], 0.775; in [13] it was 0.245; in assay [14] it was 1.3. In addition, the composite z-score in [15] turned out to be 0.374; in assay [16], 0.0229; in [17], 0.0214; in [18], 1.73; in assay [19] it was 1.7; in assay [20], 1.04. In addition, the z-score in assay [4] was -1.03 (inactive); in [12], 1.08.

In the case of `[N-]=[N+]=NCc1ccccc1[C@H]1OC(c2ccc(OCCCO)cc2)=N[C@@]1(CCS(=O)(=O)c1ccccc1)C(N)=O`, the composite z-score in [1] is 1.37; in [2], 0.605; in [3], 1.07; in assay [5] it was 1.5; in assay [6], 1.1; in [7], -0.216. Also, the composite z-score in [8] was 0.441; in assay [9], -0.0333; in assay [10], 1.29; in [11], 1.11; in [13] it was 0.264; in assay [14], 0.145. Besides, the composite z-score in assay [15] was 0.257; in assay [16], -0.096; in assay [17] it was 0.265; in assay [18] it was 1.4; in assay [19] it was 1.47; in [20], 2.43. Besides, the z-score in assay [4] is -0.503 (inactive); in assay [12], -0.281.

The record behind these values is PubChem BioAssay.
